Source: PubChem BioAssay (EPA / NIEHS)
Calls of active or inactive are those of the source. How the source made its calls: active means hit-call score of the fitted dose curve at least 0.9, where 1 is the maximum; inactive means score below 0.9.

Assays:
[1] = read-out: Pselectin, SELP (gene 6403); test: BSK_4H_Pselectin: BioMAP Diversity Plus: 4H Assay for Pselectin Biomarker Activity (AID 2283026); conditions: primary human endothelial cells (HUVEC); actives raise or lower the signal
Method in brief: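 ELISA of surface P-selectin on HUVEC, 24 h after dosing, with parallel SRB staining (0.1% after 10% TCA fixation, 560 nm) for overt cytotoxicity. Activity fitted in both directions relative to DMSO.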

[2] = BSK_4H_SRB: Viability Assessment in the BioMAP Diversity Plus: 4H Assay (AID 2283027); conditions: primary human endothelial cells (HUVEC);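 further: cells exposed to compound for 24 h before staining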;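 on AC50: curves fitted both ways versus DMSO so AC50 may be loss or gain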
Method in brief: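 Cytotoxicity read-out in primary human endothelial cells: after 24 h compound exposure, cells were TCA-fixed (10%), stained with 0.1% SRB and absorbance taken at 560 nm. Values fitted in both directions relative to DMSO.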

[3] = BSK_BE3C_SRB: Viability Assessment in the BioMAP Diversity Plus: BE3C Assay (AID 2283028); conditions: primary human bronchial epithelial cells;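 on AC50: fitted both ways so AC50 may mark signal gain or loss versus DMSO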
Method in brief: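 Cytotoxicity read-out: SRB (0.1%) staining of TCA-fixed (10%) human lung bronchial epithelial cells, absorbance 560 nm, 24 h post-dosing. Curves fitted both directions relative to DMSO.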

[4] = read-out: Thrombomodulin, THBD (gene 7056); test: BSK_3C_Thrombomodulin: BioMAP Diversity Plus: 3C Assay for Thrombomodulin Biomarker Activity (AID 2283029); conditions: primary human endothelial cells (HUVEC); actives raise or lower the signal
Method in brief: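 ELISA measurement of thrombomodulin on HUVEC surface 24 h after chemical dosing; activity fitted in both directions relative to DMSO vehicle.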

[5] = read-out: Vascular endothelial growth factor receptor 2 (Homo sapiens) (UniProt P35968); test: BSK_4H_VEGFRII: BioMAP Diversity Plus: 4H Assay for Vascular endothelial growth factor receptor 2 (VEGFR2) Biomarker Activity (AID 2283031); conditions: primary human endothelial cells (HUVEC); actives raise or lower the signal;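 on AC50: cell-surface VEGFR2 protein level quantified by ELISA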
Method in brief: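 Measured by ELISA after 24 h of compound treatment: VEGFR2 on primary human umbilical vein endothelial cells, fitted in both directions relative to DMSO. Parallel cultures received SRB staining (560 nm) for overt cytotoxicity.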

[6] = read-out: Human Leukocyte Antigen - DR isotype (HLADR), HLA-DRA (gene 3122); test: BSK_BE3C_HLADR: BioMAP Diversity Plus: BE3C Assay for Human Leukocyte Antigen - DR isotype (HLADR) Biomarker Activity (AID 2283032); conditions: primary human bronchial epithelial cells; actives raise or lower the signal
Method in brief: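 Cell-surface HLA-DR ELISA readout at 24 h after dosing in the BE3C primary human lung bronchial epithelial system; gain or loss of signal against DMSO, with parallel sulforhodamine B staining of total protein for overt cytotoxicity.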

[7] = read-out: Vascular cell adhesion molecule 1 (VCAM1), VCAM1 (gene 7412); test: BSK_4H_VCAM1: BioMAP Diversity Plus: 4H Assay for Vascular cell adhesion molecule 1 (VCAM1) Biomarker Activity (AID 2283033); conditions: primary human endothelial cells (HUVEC); actives raise or lower the signal
Method in brief: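 VCAM-1 ELISA read 24 h after chemical dosing of HUVEC in the BioMAP 4H system, with gain or loss of signal fitted relative to DMSO. Parallel SRB staining (560 nm) checked overt cytotoxicity.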

[8] = read-out: Interferon-gamma inducible Protein 10 (IP10), CXCL10 (gene 3627); test: BSK_BE3C_IP10: BioMAP Diversity Plus: BE3C Assay for Interferon-gamma inducible Protein 10 (IP10) Biomarker Activity (AID 2283034); conditions: primary human bronchial epithelial cells; actives raise or lower the signal
Method in brief: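 IP-10 quantified by ELISA in human primary bronchial epithelial cell cultures at 24 hours post-dosing. Gain or loss of signal fitted relative to DMSO; parallel SRB staining assessed overt cytotoxicity.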

[9] = read-out: Urokinase-type plasminogen activator receptor (uPAR), PLAUR (gene 5329); test: BSK_4H_uPAR: BioMAP Diversity Plus: 4H Assay for Urokinase-type plasminogen activator receptor (uPAR) Biomarker Activity (AID 2283030); conditions: primary human endothelial cells (HUVEC); actives raise or lower the signal
Method in brief: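 uPAR level read by ELISA on HUVEC cultures (BioMAP 4H) 24 h post-dosing, analyzed for gain or loss relative to DMSO. Parallel SRB staining assessed overt cytotoxicity.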

[10] = read-out: Monokine induced gamma interferon (MIG), CXCL9 (gene 4283); test: BSK_BE3C_MIG: BioMAP Diversity Plus: BE3C Assay for Monokine induced gamma interferon (MIG) Biomarker Activity (AID 2283035); conditions: primary human bronchial epithelial cells; actives raise or lower the signal
Method in brief: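 ELISA quantified MIG after 24 h exposure of primary bronchial epithelial cultures, analysed in both directions relative to DMSO. Cytotoxicity tracked in parallel cultures by sulforhodamine B staining.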

Measured: AC50

COc1cc(C=O)cc2c1[C@H](COC(N)=O)[C@]1(OC(C)=O)ON2C[C@H]2[C@@H]1N2C(C)=O
active: [1] 3.37 µM | [2] 3.17 µM | [3] 6.31 µM | [5] 4.42 µM | [6] 1.74 µM | [7] 13.4 µM | [8] 2.72 µM
inactive: [4]

c1ccc(N=Nc2ccccc2)cc1
not listed: [9] | [10]
inactive: all other assays above

C1=Cc2cccc3cccc1c23
inactive: all assays above

OCCCl
not listed: [9] | [10]
inactive: all other assays above

Oc1ccc2ccc3cccc4ccc1c2c34
inactive: [3] | [4] | [5]
active: [1] 31.6 µM | [2] 31.5 µM | [6] 34.6 µM | [7] 34 µM | [8] 31.3 µM

c1ccc(NNc2ccccc2)cc1
not listed: [9] | [10]
inactive: all other assays above

Cn1cc(-c2ccccc2)c(=O)c(-c2cccc(C(F)(F)F)c2)c1
not listed: [9] | [10]
inactive: all other assays above

c1ccc2c(c1)-c1cccc3cccc-2c13
not listed: [5] | [10]
inactive: all other assays above

CC(C)N(Cc1ccccc1)C(=O)C(C)(C)C
not listed: [9] | [10]
inactive: all other assays above

O=P(OCCCl)(OCCCl)OCCCl
inactive: all assays above

O=C(O)C1C2CCC(O2)C1C(=O)O (stereo not given)
active: [1] 16 µM | [9] 18.6 µM | [7] 12.1 µM
inactive: all other assays above

CNC(=O)Oc1cccc2c1OC(C)(C)C2
inactive: all assays above

CCCCCCCCCCCCCN1CC(C)OC(C)C1 (stereo not given)
not listed: [9] | [10]
inactive: all other assays above

Nc1cc(Cl)cc(C(=O)O)c1Cl
inactive: all assays above

Cc1ccc(N=C=O)cc1N=C=O
active: [8] 20 µM
not listed: [9] | [10]
inactive: all other assays above

COP(=S)(OC)SCN1C(=O)c2ccccc2C1=O
not listed: [9]
inactive: all other assays above

Nc1ccc(Oc2ccc(N)cc2)cc1
not listed: [9] | [10]
inactive: all other assays above

N#CC(Br)(Br)C(N)=O
not listed: [9]
inactive: all other assays above

[As]#[In]
not listed: [9]
inactive: all other assays above

CCN(CC)N=O
not listed: [9]
inactive: all other assays above

ClCCOCCCl
not listed: [9]
inactive: all other assays above

O=C(Oc1ccc(Br)cc1)N1CCN2CCC1CC2
not listed: [9]
inactive: all other assays above

CCC(C)c1ccc(O)cc1 (stereo not given)
not listed: [9]
inactive: all other assays above

CCN(CC)CCO
not listed: [9]
inactive: all other assays above

Nc1ccc([N+](=O)[O-])cc1
not listed: [9] | [10]
inactive: all other assays above

CC(C)(O)c1cnn2c(-c3ccc(F)c(-c4c(F)cccc4C#N)c3)cnc2n1
inactive: [5] | [7]
active: [1] 36.2 µM | [2] 28.9 µM | [3] 29.6 µM | [4] 22700 nM | [6] 36.5 µM | [8] 31.7 µM | [10] 36.9 µM

Brc1ccc(Oc2ccccc2)cc1
not listed: [9]
inactive: all other assays above

CN(C)c1ccccc1
not listed: [9]
inactive: all other assays above

Clc1ccccc1Cl
not listed: [9] | [10]
inactive: all other assays above

CCCCCOC(=O)c1ccccc1C(=O)OCCCCC
active: [1] 20 µM | [7] 18.5 µM
not listed: [9]
inactive: all other assays above

CCC[CH2][Sn]([Cl])([CH2]CCC)[CH2]CCC
active: [1] 0.148 µM | [2] 0.148 µM | [3] 0.148 µM | [4] 486 nM | [6] 0.215 µM | [7] 0.148 µM | [8] 0.324 µM | [10] 0.162 µM

CC(C)(C)C(O)(CCc1ccc(Cl)cc1)Cn1cncn1 (stereo not given)
not listed: [9]
inactive: all other assays above

Oc1ccccc1Cl
not listed: [9]
inactive: all other assays above

CN(C)[C@@H]1C(=O)C(C(N)=O)=C(O)[C@@]2(O)C(=O)C3=C(O)c4c(O)cccc4[C@@](C)(O)[C@H]3C[C@@H]12
not listed: [9]
inactive: all other assays above

CCOC(=O)[C@]1(c2ccccc2)Oc2ccccc2[C@@H]1N
active: [6] 20 µM | [7] 7.44 µM
not listed: [9] | [10]
inactive: all other assays above

COC(=O)c1ccccc1N
not listed: [9] | [10]
inactive: all other assays above

c1ccc(C2CO2)cc1 (stereo not given)
not listed: [9]
inactive: all other assays above

Nc1ccc(Cl)cc1N
active: [1] 1.11 µM | [4] 785 nM | [7] 2.74 µM
not listed: [9]
inactive: all other assays above

CCOc1cccc(C2(N3CCN(c4ccccc4)CC3)CCC(C)CC2)c1 (stereo not given)
not listed: [9]
inactive: all other assays above

CN(C)c1ccc(C(=O)c2ccc(N(C)C)cc2)cc1
active: [2] 1.56 µM
not listed: [9]
inactive: all other assays above

Clc1ccc(Cl)c(Cl)c1
not listed: [9]
inactive: all other assays above

CCCCC(CC)COC(=O)c1ccc(C(=O)OCC(CC)CCCC)c(C(=O)OCC(CC)CCCC)c1 (stereo not given)
not listed: [9]
inactive: all other assays above

CCCSC(=O)N(CCC)CCC
not listed: [9] | [10]
inactive: all other assays above
